High-throughput results (PubChem BioAssay)
Many of the other results were omitted from the sample, so hits are more common in it than they were.
TDP1 cell CPT – DT40-hTDP1 cell growth loss with CPT. chicken DT40 Tdp1-/-;hTDP1 cells + 20 nM CPT, ATP luminescence, 48 h. Potency, µM (top dose mostly 46.2 µM), for the others: at the highest dose activity change, negative = growth inhibition, most hits filed as inhibitors. 420,000 tested, 12% active. AID 686979; also: potency is read from the fitted curve at half-maximal effect; nearly all actives have a fitted effect of over 55% in size
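Cell growth measured by CellTiter-Glo luminescence after a minimum 48 h, 37 C compound exposure with 20 nM CPT in Tdp1-knockout DT40 cells stably expressing hTDP1, seeded 400/well; qHTS titration format.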
HT1080-NT tox – kills 2HG-producing HT-1080-NT fibrosarcoma cells; HT-1080-NT fibrosarcoma viability, CellTiter-Glo ATP luminescence, 48 h; Potency, µM (highest dose often 46.1 µM), inactives show at the highest dose activity, negative = less viability, most hits filed as cytotoxic; 360,000 tested, 1.6% active;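 also: NT is the 2HG producing partner of a matched IDH1 knockdown line; potency is read from the fitted curve at half-maximal effect; 0% = DMSO-treated cells and -100% = media-only wells without cells; nearly all actives have a fitted effect of over 55% in size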
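Viability of the 2HG-overproducing fibrosarcoma line after 48 hours of compound exposure at 37 degrees C was determined by luminescence with CellTiter-Glo, and concentration-effect curves were then fitted and categorized.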
HT1080 IDH1KD tx – toxicity to HT-1080 IDH1 knockdown cells (counter line); Potency, µM (series often up to 46.1 µM), for inactives: at the top dose activity, negative = toxicity, usual class: cytotoxic; 360,000 tested, 2% active; HT-1080 IDH1 knockdown viability, ATP luminescence, 48 h; AID 686971;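 also: potency is read from the fitted curve at half-maximal effect; 0% = DMSO wells and -100% = cell-free medium wells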
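Assay cells: HT-1080 with IDH1 knockdown, 750 per well, RPMI/5% FBS. Exposure: 48 h at 37 °C following 2 h pre-incubation. Read: CellTiter-Glo luminescence; fitted concentration-response, curve class assigned.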
12-LOX inh – inhibitors of human 12S-lipoxygenase ALOX12; 580,000 tested, 1.1% active; AID 1671190; Potency, µM (titrated, usually from 108 µM), for inactives: at the highest dose activity change, negative = inhibition, usual class: inhibitors; purified 12hLO, xylenol orange hydroperoxide absorbance; also: potency is read from the fitted curve at half-maximal effect
Target sequence (P18054 whole entry, looked up): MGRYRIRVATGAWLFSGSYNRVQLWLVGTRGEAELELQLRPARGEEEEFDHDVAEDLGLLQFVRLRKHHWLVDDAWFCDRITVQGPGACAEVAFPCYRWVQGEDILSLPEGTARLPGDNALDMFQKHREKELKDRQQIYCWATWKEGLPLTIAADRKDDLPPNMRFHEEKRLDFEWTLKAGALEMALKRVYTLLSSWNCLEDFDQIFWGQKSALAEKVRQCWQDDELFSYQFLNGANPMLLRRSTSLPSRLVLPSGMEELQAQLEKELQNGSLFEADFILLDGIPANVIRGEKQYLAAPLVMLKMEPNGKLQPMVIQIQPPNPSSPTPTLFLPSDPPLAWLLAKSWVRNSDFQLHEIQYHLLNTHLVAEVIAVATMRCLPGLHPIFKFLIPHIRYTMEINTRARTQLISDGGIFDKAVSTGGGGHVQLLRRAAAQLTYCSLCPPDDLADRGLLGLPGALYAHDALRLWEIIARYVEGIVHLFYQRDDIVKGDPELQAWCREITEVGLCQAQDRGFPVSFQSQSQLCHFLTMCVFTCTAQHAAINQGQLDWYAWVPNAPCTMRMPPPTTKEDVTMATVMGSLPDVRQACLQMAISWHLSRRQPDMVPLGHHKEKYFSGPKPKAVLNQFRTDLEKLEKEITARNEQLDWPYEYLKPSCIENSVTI
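Purified human 12hLO at 150 nM in 25 mM Hepes, 0.01% Triton X-100, pH 7.0, preincubated 15 min at room temperature with compound. Reaction started with 40 uM arachidonic acid, 30 min at room temperature. Hydroperoxide measured by Fe-xylenol orange, 573/405 nm absorbance ratio.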
DT40 TDP1 no CPT – qHTS for Inhibitors of human tyrosyl-DNA phosphodiesterase 1 (TDP1): qHTS in cells in absence of CPT; DT40 Tdp1-/- hTDP1 cells, no CPT, ATP luminescence, 48 h; Potency, µM (titrated, usually from 46.2 µM), inactives show at the top dose activity change, negative = growth inhibition, most hits filed as inhibitors; 420,000 tested, 15% active; also: potency is read from the fitted curve at half-maximal effect; nearly all actives have a fitted effect of over 55% in size
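A cellular qHTS used chicken DT40 cells lacking endogenous Tdp1 but carrying stably transfected human TDP1. Compounds were applied without camptothecin, and cell growth kinetics were judged by ATP-dependent luminescence after ≥48 hr.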
IL1B secr inh – inhibitors of inflammasome signaling (IL-1 beta secretion). activity change, % at 57.5 µM. 360,000 tested, 4.7% active. THP-1 LPS/ATP IL-1B secretion, AlphaLISA, 16 h; active compounds read low; in the data active = activity change below about -50%; inconclusive = mostly about -30% to -49%
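THP-1 cells pretreated 1 hr with compounds (up to 57.5 uM final), then stimulated with LPS (250 ng/mL final) plus ATP (1.25 mM final); secreted IL-1B measured by AlphaLISA after 16 hr, decreased signal indicating inhibition.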
Starred values were filed as active, the others as inactive; ? = inconclusive; / = no result shown; [ ] = remark or other dose. Unless noted, calls follow the shape of the dose curve; as a rule, active = well fitted curve in the direction sought with a large enough effect; inconclusive = small, poorly fitted or top-dose-only effect, or another doubt; inactive = no such curve, though single readings can be large; an effect the other way counts as inactive or inconclusive. Unless noted, % is scaled to controls: 0 for no effect and ±100 for the full control effect.

SMILES | TDP1 cell CPT | HT1080-NT tox | HT1080 IDH1KD tx | 12-LOX inh | DT40 TDP1 no CPT | IL1B secr inh
COc1ccc2oc(C(=O)Nc3ccc(S(=O)(=O)N(C)C4CCN(C)CC4)cc3)c(C)c2c1 | ? | 23.1µM* | 18.4µM* | 94.1% | 18.4µM* | ?
CCN(CC1COc2ccccc2O1)C(=O)CSc1nnnn1C1CC1 (stereo unspecified) | / | / | / | -9.9% | / | /
Cc1c(C)n(Cc2ccc(-c3ccccc3C(=O)O)cc2)c2ccc(C(=O)N[C@@H](C)c3ccc([N+](=O)[O-])cc3)cc12 | / | / | / | -1.0%[57.4 µM] | / | /
CN1CCN(c2nc3c(c(=O)[nH]2)CCN(Cc2ccc(Br)cc2)CC3)CC1 | / | / | / | 26.6% | / | /
CNC(=O)Cn1nc(-c2cccc([N+](=O)[O-])c2)c2ccccc2c1=O | / | / | / | -15.8% | / | /
Cc1cccc(-c2noc(-c3ccccc3NC(=O)C3CC(=O)N(c4ccccc4C)C3)n2)c1 (stereo unspecified) | 23.1µM* | / | / | -3.6% | 14.6µM* | /
CC(NC(=O)Cc1ccc(-c2ccccc2)cc1)C12CC3CC(CC(C3)C1)C2 (stereo unspecified) | / | / | / | 1.6% | / | /
CC(C)(C)c1ccc(CC(=O)N2CCC2(C)C(=O)NCc2cccc3ccccc23)cc1 (stereo unspecified) | 23.1µM* | ? | 16.4µM* | -22.6% | 25.9µM* | ?
O=C1N[C@@H](c2ccccc2)COC(=O)[C@H](Cc2ccc(F)cc2)CC/C=C/C[C@@H]1CC(=O)N(CCO)Cc1ccccc1 | ? | ? | ? | -13.0% | 16.4µM* | 0.0
Nc1nonc1C(=O)N1CCN(C(=O)Nc2ccccc2Cl)CC1 | / | / | / | -5.4% | / | /
CCOc1cc(NC(=S)NCC2CCCO2)c(OCC)cc1NC(=O)c1ccccc1F (stereo unspecified) | ? | -5.3% | -2.0% | 39.8µM* | 23.1µM* | -22.2
CN(C)C(=O)C1CN(C(=O)Nc2cccc(C(F)(F)F)c2)CC12CCOCC2 (stereo unspecified) | / | / | / | 26.9% | / | /
Nc1ncccc1CNC(=O)[C@H]1CCC[C@H](O)C1 | / | / | / | -3.6% | / | /
CCCNC(=O)C1=CC(c2ccc3c(c2)OCO3)=NS(=O)(=O)N1C | 0.3% | / | / | -12.7% | -21.9% | /
CCN(CC(=O)Nc1ccccc1OC)C(=O)c1ccc(N(C)S(=O)(=O)c2ccc(C)cc2)cc1 | 14.6µM* | 12.6% | 2.1% | 8.2% | 16.4µM* | -3.7
COc1cc2ccccc2cc1C(=O)NC1CCC(C)CC1 (stereo unspecified) | ? | 2.4% | 8.3% | 0.0% | -61.6% | -51.1*
CC1(C(=O)Nc2cccc(C(F)(F)F)c2)Cc2c(-c3ccc4c(c3)OCO4)ccnc2O1 (stereo unspecified) | ? | ? | ? | -17.0% | 18.4µM* | 34.8
COc1ccc(C(=O)N2CCC2(C)C(=O)NC(C)C)cc1OC (stereo unspecified) | 10.3% | 7.1% | 13.1% | -16.9% | -8.5% | 6.9
O=C(c1ccccc1)c1ccc(-c2ccc(O)cc2)cc1 | -1.2% | 18.4µM* | ? | 9.9% | -27.0% | -80.5*
COC(=O)c1ccccc1Oc1nc(Cl)cc(OC)n1 | 18.4µM* | 8.1% | 0.7% | -6.1% | 25.9µM* | 19.3
CCOc1ccc(S(=O)(=O)NCc2ccccc2)cc1C(N)=O | ? | 2.1% | -15.6% | 0.3% | ? | -8.4
CC(C)(C)c1ccc(NC(=O)c2nccnc2N)cc1 | / | / | / | 8.1% | / | /
COc1ccc(C2c3c(ncn(Cc4ccco4)c3=N)Oc3ccc4ccccc4c32)cc1 (stereo unspecified) | ? | 20.6µM* | ? | ? | 16.4µM* | -76.7*
